# Results filed as inconclusive are left out. Calls of active or inactive are those of the source. The call rests on the fitted dose curve.
# Test: Normal 1 Cell Viability Secondary Assay for qHTS Assay for Epigenetic Modulators
# Settings: Normal 1 bronchial epithelial viability, MTS, 4 d
# Excerpt: NIH Molecular Libraries Screening Centers Network [MLSCN] NIH Chemical Genomics Center [NCGC] MLSCN Grant: 1 X01 MH079860-01 Assay Provider: Elisabeth D. Martinez, University of Texas SW Medical Center NCGC Assay Overview: This secondary assay characterizes selected actives identified in the qHTS of the Locus Derepression (LDR) assay (PubChem AID 597). The LDR assay detects the derepression of a GFP reporter that is stably integrated in a region of the genome of murine c127i mammary cells that is presumably silenced. Compounds that cause derepression of the locus to express GFP are identified by enumerating GFP positive cells using a laser-scanning microplate cytometer. […] Normal 1 cell viability was measured using Cell Titer 96 AQueous One (Promega), an assay which detects the ability of metabolically active cells to reduce a tetrazolium salt substrate (MTS), into a soluble formazan product that can be measured by colorimetry.
# NCGC Assay Protocol Summary Normal 1 cells were plated in 96-well flat bottom tissue culture dishes (Corning) and grown overnight at 37 C and 5% CO2, then treated with compounds, incubated 4 days, and assayed for viability using the Cell Titer 96 AQueous One kit (Promega) according to the manufacturer's protocol. Absorbance at 490 nm and 650 nm (reference) was measured by a Spectra Max (Molecular Devices). […]
smiles,measurement,value
CN1CSC(=S)N(C)C1,outcome,inactive
